# Most compounds without a hit are left out; they make up all but 1.5% or so of the library.
# NSD2 HMT inh: NSD2 (human) methyltransferase inhibition | AID 743445 | NSD2 peptide methylation, AlphaScreen, 120 min | inhibition, % at 12.5 µM | hit rate 0.54% among 310,000; in the data active = inhibition above about 50%
# RAD52 inh: inhibitors of human RAD52 DNA annealing; hit rate 0.46% among 360,000; recombinant RAD52 DNA annealing, FRET fluorescence; inhibition, % at 18.7 µM;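 active = every replicate showing at least 50% inhibition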
# Target sequence (P43351 whole entry, looked up): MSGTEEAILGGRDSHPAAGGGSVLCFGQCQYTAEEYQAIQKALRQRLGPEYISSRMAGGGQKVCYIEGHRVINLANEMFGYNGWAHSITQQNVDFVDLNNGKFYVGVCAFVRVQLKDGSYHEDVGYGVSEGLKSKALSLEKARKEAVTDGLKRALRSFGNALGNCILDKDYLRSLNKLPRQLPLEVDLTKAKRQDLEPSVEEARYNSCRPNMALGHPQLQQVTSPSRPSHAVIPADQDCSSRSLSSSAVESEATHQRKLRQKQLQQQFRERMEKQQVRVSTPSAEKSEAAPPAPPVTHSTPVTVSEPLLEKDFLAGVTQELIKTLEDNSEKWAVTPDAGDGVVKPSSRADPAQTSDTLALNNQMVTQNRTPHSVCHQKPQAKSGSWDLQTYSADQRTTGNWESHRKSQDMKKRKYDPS
# Casp6 inh: blocks human caspase-6 cleavage activity. purified caspase-6, Z-VEID-R110 cleavage fluorescence. inhibition, % at 12.5 µM. hit rate 0.53% among 350,000. AID 686996;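 active = mean inhibition across replicates at least about 35%, with every replicate also reaching that limit, limit read from the data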;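 also: 0% = median of neutral control wells and 100% = no fluorescence left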
# miR122 inh: miR-122 inhibition in Huh7 cells | hit rate 0.3% among 340,000 | Huh7 miR-122 Renilla luciferase sensor, 48 h; neutral wells = 0, positive control = 100 | activation (reporter increase), % at 12.5 µM | AID 602342;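 active = mean replicate activation score at least 90 and every replicate individually at or above 90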;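 also: higher luciferase means less miR-122 activity so hits act as miR-122 inhibitors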
# AF4-AF9 inh: inhibitors of human MLL-AF4/AF9 interaction. P42568. inhibition, % at 10 µM. AlphaScreen, biotin-AF4 peptide binding to FLAG-AF9. hit rate 0.47% among 350,000;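 active = every replicate reaching a set inhibition limit, whatever the replicate mean, cut at about 25% in these data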;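 also: 0% = plate neutral control median and 100% = total signal loss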
# * marks the source's active call; other numbers are inactive results; · = not tested or not shown; + = active, no number; ! = repeats disagree; [ ] = another dose, or the depositor's remark.
SMILES,NSD2 HMT inh,RAD52 inh,Casp6 inh,miR122 inh,AF4-AF9 inh
O=S(=O)(Nc1ccc2cn[nH]c2c1)c1cc(Br)ccc1Br,·,-2.0,1.4,179.8*,2.8
CN(c1cc2c(c3c1ccn3C)C1CCC2O1)C1CCCCC1 (configuration not stated),·,32.8,0.2,-4.1,32.2*
C[n+]1c(-c2ccccc2)cc2c(=Cc3ccccc3)c3ccccc3n21,24.4,-1.7,52.7*,·,28.5*
COc1cccc(C2=NCCc3cc4c(cc32)OCO4)c1OC,-1.2,·,·,3.5,·
Cc1noc(C)c1NC(=O)Nc1ccc2c(c1)C(=O)N([C@@H](C)CO)C[C@@H](C)[C@@H](CN(C)Cc1ccccc1)OCCCC[C@H](C)O2,·,3.4,0.2,3.3[16.7 µM],0.0
CC(=O)NC(Cc1c[nH]c2ccccc12)C(=O)NCc1ccco1 (configuration not stated),-5.5,-6.4,-2.0,-2.1,-2.2
CCCCNC(=O)N(O)C1N(/N=C/c2ccccc2F)C(=S)SC1(C)C (configuration not stated),-0.2,-27.7,2.4,116.0*,10.4
CCCCNC(=O)O[C@H]1C[C@@H]2CCN3C(=O)CCC[C@H]([C@H]1CC)[C@H]23,·,-7.2,-2.6,-1.5,-7.1
O=C(Cc1ccncc1)NCC[C@@H]1CC[C@H](NC(=O)C2CCCCC2)[C@@H](CO)O1,·,-18.9,0.0,·,0.4
C[C@@H]1CN([C@@H](C)CO)C(=O)c2cc(-c3cccc(F)c3)cnc2O[C@@H]1CN(C)C(=O)C1CC1,·,·,·,-6.8[16.7 µM],·
Cc1noc(C)c1NC(=O)Nc1ccc2c(c1)C(=O)N([C@@H](C)CO)C[C@@H](C)[C@@H](CN(C)S(=O)(=O)c1cccs1)O2,·,16.3,0.4,5.6[16.7 µM],-4.2
COc1cc(CN2[C@@H]3CNC[C@H]2C3c2ccc(-c3cccc(C)c3)cc2)cc(OC)c1 (some centres not stated),·,58.8*,·,·,2.7
COc1ccc(NC(=O)Nc2ccc3c(c2)CC(=O)N([C@@H](C)CO)C[C@@H](C)[C@H](CN(C)C(=O)NC(C)C)O3)cc1,·,13.4,1.6,101.0*[16.7 µM],4.3
Clc1ccc2c(N/N=C/c3ccccc3Br)ccnc2c1,-4.6,2.2,-0.6,-58.8,-0.6
O=C(Nc1ccc(C(=O)N2CCCC2)cc1)c1ccc2c(c1)OCO2,2.7,-2.6,44.3*,-6.7,0.6
C[C@H]1CN([C@@H](C)CO)S(=O)(=O)c2ccc(C3=CCCCC3)cc2O[C@@H]1CN(C)S(=O)(=O)c1cn(C)cn1,·,·,·,-12.2[16.7 µM],·
COc1ccc(CNC(=O)c2cc(C3CC3)nc3c2cnn3C(C)C)cc1,-3.2,-14.1,-0.1,-12.4,32.3*
COC(=O)c1cccc(C(=O)N2CCCC(C(=O)c3cccc(OC(C)C)c3)C2)c1 (configuration not stated),28.2,-6.7,39.4*,-5.8,-1.8
COCCNC(=O)C[C@@H]1CC[C@@H]2[C@H](COc3ccc(NS(=O)(=O)c4ccc(Cl)cc4)cc3C(=O)N2C)O1,·,-6.0,0.5,-32.5[16.7 µM],-0.7
CCN1CCN(C(=O)C(C)Nc2ccc(OC)cc2OC)CC1 (configuration not stated),13.9,-41.1,-0.3,-5.2,25.6*
CCOCCCNC(=S)NCCNc1nc2c(C)cccc2cc1C#N,·,·,·,1.8,·
Cn1c(=Nc2ccccc2)sc2ccccc21,-1.6,-5.9,-2.3,1.3,4.2
CCCn1cnc2cc(NCc3ccccn3)ccc21,·,1.5,2.4,-9.2,42.5*
NS(=O)(=O)c1ccc(CCNC(=O)CCS(=O)(=O)c2ccc(Br)cc2)cc1,-0.5,-7.7,79.3*,9.5,-9.0
Cc1ccc(Cn2c(NS(=O)(=O)c3ccccc3)nc3ccccc32)cc1,0.4,·,·,106.2*,·
SMILES,NSD2 HMT inh,RAD52 inh,Casp6 inh,miR122 inh,AF4-AF9 inh
CN(C)CC(=O)NC[C@H]1N[C@@H](CO)[C@H]1c1ccc(-c2cccc(C#N)c2)cc1,·,51.3*,-3.4,0.0[16.7 µM],5.1
CCN(C(=O)c1cccc2c1-c1ccccc1C2=O)c1ccccc1,2.4,·,·,·,·
COc1ccc(NC(=O)Nc2ccc3c(c2)C(=O)N([C@H](C)CO)C[C@H](C)[C@H](CN(C)Cc2ccccc2)OCCCC[C@H](C)O3)cc1,·,54.3*,-1.1,-9.6[16.7 µM],7.6
O=C(CSc1nc2ccccc2c(=O)[nH]1)c1ccc(O)cc1O,0.3,-14.7,3.0,·,-2.5
CNC[C@H]1Oc2ccc(NS(=O)(=O)c3cccs3)cc2CC(=O)N([C@@H](C)CO)C[C@@H]1C,·,9.1,-2.5,5.0[16.7 µM],-0.8
Cn1cnc([N+](=O)[O-])c1S(=O)(=O)Nc1ccccc1,3.9,-2.7,42.3*,-3.4,-1.4
Cn1nc(C(C)(C)C)cc1C(=O)NNC(=O)c1cccc(Cl)c1,0.2,-9.4,1.8,0.6,39.7*
COc1ccc(NC(=O)N(C)[C@H]2C[C@H]3c4[nH]c5ccccc5c4CCN3C(=O)[C@H]2[C@H](C)O)cc1,·,-15.0,5.4,2.6,4.0
O=C(CCl)N1N=C(c2ccco2)CC1c1ccco1 (configuration not stated),12.4,-68.2,60.1*,0.3,-1.0
Cn1c(SCC(=O)c2ccc(O)c(O)c2)nnc1-c1cccs1,16.4,-5.0,40.4*,0.0,0.4
CCCCCCCCC(=O)c1c(OC)oc(C=O)cc1=O,5.9,-70.0,71.6*,-10.3,-6.7
CCCNC(=O)Nc1ccc2c(c1)C(=O)N(C)C[C@@H](OC)[C@@H](C)CN(C(=O)C1CCC1)[C@@H](C)CO2,·,-1.5,1.7,6.8[16.7 µM],3.3
O=C(c1ccc2c(c1)OCO2)N1CCCC1,-2.1,·,·,-5.8,·
C[C@@H]1CN([C@H](C)CO)S(=O)(=O)c2ccc(-c3ccc(C#N)cc3)cc2O[C@H]1CN(C)Cc1ccccn1,·,0.4,·,·,5.6
O=S(=O)(Nc1ccc(N2CCOCC2)cc1)c1cc(Cl)ccc1Cl,-0.4,-9.7,0.0,94.2*,2.6
C[C@@H]1CN([C@H](C)CO)C(=O)c2cccc(N(C)C)c2O[C@H]1CN(C)C(=O)Nc1ccccc1,·,-9.6,2.0,124.5*[16.7 µM],-2.6
Cc1csc(=O)n1CC(=O)OCC(=O)NCc1ccccc1,9.6,-11.3,-1.3,·,-1.0
C[C@H]1CN([C@@H](C)CO)C(=O)c2cc(NC(=O)NC3CCCCC3)ccc2O[C@@H]1CN(C)C(=O)Nc1ccccc1,·,23.3,4.1,93.4*[16.7 µM],-5.7

# Screening results: PubChem, Broad Institute
